Measurements as given in article PMC4336329 (PLoS ONE, 2015).
The whole screen tested about 310,000 compounds, of which about 2,200 (0.71%) showed an effect of 50% or more. Effects have a minus sign here. Only a selection was taken, and strong results are over-represented in it overall.

Target: human ether-à-go-go-related gene (hERG) potassium channel (human, UniProt Q12809)
Experiment: primary screen, population patch clamp on CHO cells stably expressing hERG; higher = less effect of the substance
Procedure: Briefly, Chinese hamster ovary (CHO) cells stably expressing the hERG channel were dislodged from tissue culture flasks and dispensed into PPC plates. […] During the recording, background leak currents were estimated by a 100 ms step to -80 mV from an initial holding potential of -70 mV and subtracted from the subsequent current measurement. The campaign was conducted in two phases using slight differences in recording protocol. In the first phase, the initial voltage pulse used a 100 ms step to -30 mV from a holding potential of -70 mV, a 2 s conditioning step to +25 mV, and a 2 s test step to -30 mV. During the second phase of the screen, the potential during the conditioning step was raised to +45 mV. In both phases of the campaign, a secondary voltage pulse was applied using the same parameters as the second phase initial pulse. The initial and secondary pulses were applied in the absence of compound, and upon application of 1 μM and 10 μM test concentrations. Small molecule effects on hERG current density were quantified by […].

Sequence of human ether-à-go-go-related gene (hERG) potassium channel (Q12809 whole entry, looked up): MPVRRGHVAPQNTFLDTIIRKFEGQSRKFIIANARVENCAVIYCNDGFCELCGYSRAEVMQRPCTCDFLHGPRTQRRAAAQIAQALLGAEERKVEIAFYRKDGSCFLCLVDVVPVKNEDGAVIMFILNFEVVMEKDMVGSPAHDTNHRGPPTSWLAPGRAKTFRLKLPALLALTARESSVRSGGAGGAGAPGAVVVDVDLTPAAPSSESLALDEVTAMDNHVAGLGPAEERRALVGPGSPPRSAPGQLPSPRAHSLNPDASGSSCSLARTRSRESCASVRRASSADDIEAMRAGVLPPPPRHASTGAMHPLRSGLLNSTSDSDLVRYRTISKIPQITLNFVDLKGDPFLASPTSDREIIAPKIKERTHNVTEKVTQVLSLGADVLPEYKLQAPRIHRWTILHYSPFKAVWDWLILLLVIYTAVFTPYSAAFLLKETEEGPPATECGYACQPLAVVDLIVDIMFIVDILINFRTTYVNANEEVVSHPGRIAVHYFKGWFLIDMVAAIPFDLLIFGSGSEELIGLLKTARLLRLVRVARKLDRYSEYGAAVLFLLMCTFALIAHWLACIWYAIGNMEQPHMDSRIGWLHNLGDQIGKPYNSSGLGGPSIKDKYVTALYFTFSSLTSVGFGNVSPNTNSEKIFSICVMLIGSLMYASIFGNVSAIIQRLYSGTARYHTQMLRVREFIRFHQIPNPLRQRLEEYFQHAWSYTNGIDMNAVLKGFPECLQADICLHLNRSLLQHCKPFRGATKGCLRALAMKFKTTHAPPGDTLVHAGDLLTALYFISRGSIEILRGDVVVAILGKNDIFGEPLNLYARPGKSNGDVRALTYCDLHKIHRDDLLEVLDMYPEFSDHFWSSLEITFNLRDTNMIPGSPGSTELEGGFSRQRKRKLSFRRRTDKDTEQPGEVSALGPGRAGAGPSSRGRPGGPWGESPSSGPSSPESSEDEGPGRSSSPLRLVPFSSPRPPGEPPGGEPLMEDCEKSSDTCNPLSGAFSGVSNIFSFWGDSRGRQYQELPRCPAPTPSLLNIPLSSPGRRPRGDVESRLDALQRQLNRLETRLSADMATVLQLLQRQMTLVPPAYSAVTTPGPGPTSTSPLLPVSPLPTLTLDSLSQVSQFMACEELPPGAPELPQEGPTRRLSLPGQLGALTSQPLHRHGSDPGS

Compound | hERG current change (%, negative = inhibition) at 1uM [%]
COc1cc(/C=N/Nc2nc3ccccc3[nH]2)cc(Br)c1OCC(=O)N(C)C | 0.153
COCC(=O)N1CCN(c2ccc([N+](=O)[O-])cc2)CC1 | -31.5
Cc1cccn2c(=O)c3cc(C(=O)NCCN4CCOCC4)c(=N)n(CCN4CCOCC4)c3nc12 | 12.2
C/C=C(\C)C(=O)OC1c2c(ccc3ccc(=O)oc23)OC(C)(C)C1OC(C)=O (stereo not drawn) | -54.7
COC(=O)C1CC(Cl)CN1c1ncc(C(F)(F)F)cc1Cl (stereo not drawn) | 15.5
CC(C)CC(=O)N1CCN(S(=O)(=O)c2ccccc2)CC1 | 8.07
Cl.OC(COc1ccc(Br)cc1)CN1CCCC1 (stereo not drawn) | 5.23
C=CCNC(=O)CSc1nnc(C(CC)N(C)C)n1C1CCCCC1 (stereo not drawn) | 8.12
OCC1(CCOc2ccccc2)CCN(Cc2ccccc2C(F)(F)F)CC1 | 3.9
O=C(c1ccc(Cl)cc1)C1CCCN(C2CCSCC2)C1 (stereo not drawn) | -63.4
N#Cc1ccc(C(=O)Nc2cc(-c3ccccc3)nn2-c2ccccc2)cc1 | 0.56
CCOC(=O)C1(Cc2cccc(OC)c2)CCN(CCO)CC1 | 2.3
Cn1c(-c2ccccc2)cnc1NCc1ccc(-c2ccccc2)cc1.O=C(O)C(=O)O | 11
Brc1cccc(CNc2nc3ccccc3n2CCN2CCOCC2)c1 | -56.7
O=C(NCc1ccccc1)c1onc(CSc2ccc(F)cc2)c1C(=O)NCCCN1CCOCC1 | -54.9
COc1ccc(NC(=O)CN2CCCN(S(=O)(=O)c3ccc(F)cc3)CC2)c(OC)c1 | -8.18
CC[C@H]1CC2CN3CCc4c([nH]c5ccccc45)C(C(=O)OC)(C2)C13.Cl (stereo partly drawn) | 7.18
O=C(NCc1ccc(F)cc1)c1c2c(nc3ccccc13)CCN(Cc1ccccc1)C2 | 0.811
CCN(CC)CCOC(=O)C(Cc1cccc2ccccc12)CC1CCCO1.O=C(O)C(=O)O (stereo not drawn) | -20.2
O=C(CN1CCN(C(=O)c2cccc(-n3cnnn3)c2)CC1)Nc1ccccc1Cl | -92.9
CCN(CC)c1ccc(C2NC(=O)NC(C)=C2C(=O)Nc2ccccc2)cc1 (stereo not drawn) | 17.3
Cc1ccc(-c2nc(CN3CCCC(C(=O)N4CCOCC4)C3)c(C)o2)cc1 (stereo not drawn) | -9.44

Compound | hERG current change (%, negative = inhibition) at 1uM [%]
CN(C)CCN1C(=O)c2oc3ccccc3c(=O)c2C1c1ccc(F)cc1 (stereo not drawn) | -2.93
COc1ccc(C(=O)NC(=S)N2CC(C)OC(C)C2)cc1OC (stereo not drawn) | 7.44
O=[N+]([O-])c1cccc2c(N3CCCC3)ccnc12 | -84.4
c1cc2c3c(cccc3c1)C(N1CCCCC1)=N2 | -44.8
Cc1c(O[C@@H]2O[C@H](CO)[C@@H](O)[C@H](O)[C@H]2O)ccc2c1oc(=O)c1ccccc12 | 16.9
CCOC(=O)C1(CCCc2ccccc2)CCN(S(C)(=O)=O)CC1 | 5.98
Cc1ccc(/C=N/Nc2nnc(Cl)c3ccccc23)cc1 | -1.46
Br.CCCCCCCCCCn1c2c(c(=N)c3c1CCC3)CCC2 | -71.7
COCC1CCCN(C(=O)c2ccc3oc(C(C)C)nc3c2)C1 (stereo not drawn) | 9.33
COc1cc(F)cc(-c2ccc3c(c2)c(-c2cccs2)c(-c2cc(OC)cc(OC)c2)n3C)c1 | 12.5
COc1ccc(Cl)cc1C(=O)Nc1ccccc1N1CCN(C)CC1 | -70.4
CC(=O)Nc1cc2c(cc1NC(=O)c1cnccn1)OCCO2 | 19.8
O=C(/C=C/c1ccccc1Cl)c1cccnc1 | 6.53
COC(=O)c1ccccc1Nc1ccnc(Cl)n1 | -6.9
Cc1occc1-c1nnc(SCC(=O)Nc2nccs2)n1Cc1ccco1 | 3.28
CC1CCCN(C(=O)Cn2nnc(-c3ccc(S(C)(=O)=O)cc3)n2)C1 (stereo not drawn) | 21.2
Cc1ccc(OCCOCCN2CCN(C)CC2)c(C(C)(C)C)c1.O=C(O)C(=O)O | 13.2
O=C(NCc1ccccc1)C(=O)NCC1OCCN1C(=O)c1cccs1 (stereo not drawn) | -54.6
Cc1nnsc1C(=O)Nc1ccc(S(=O)(=O)N2CCCCC2C)cc1 (stereo not drawn) | 12.5
CC(C)Cn1c(N2CCN(C(=O)c3cccs3)CC2)nc2ccccc21 | -74.7
COc1cccc(CN(C)CC(=O)NCc2ccccc2Cl)c1OC | 10.6
Cc1ccc(-c2sc(C)nc2CC(=O)O)cc1 | 7.75

Compound | hERG current change (%, negative = inhibition) at 1uM [%]
O=C(N/N=C/c1cc(Br)c(O)c(Br)c1)c1cccnc1 | 18.5
CCOC(=O)C1(CCOc2ccccc2)CCN(Cc2ccc(O)c(Cl)c2)CC1 | -2.25
Oc1c(Br)cc(Br)cc1C=Nc1ccc2c(c1)OCCO2 | 12.2
CN1CCN(C(=O)/C(=C/c2ccc([N+](=O)[O-])cc2)NC(=O)c2ccccc2)CC1 | -90.4
CC(C)(C)c1ccc(C(=O)NN2C(=O)CSC2=S)cc1 | 12.1
Cc1ccc(C)c(-n2c(-c3cccnc3)n[nH]c2=S)c1 | 18.2
COC(=O)c1cccc(NC(=O)c2ccc(S(=O)(=O)N3CCN(C)CC3)cc2)c1 | 16.5
CCOC(=O)CNC(=O)/C(=C\c1ccc(F)cc1)NC(=O)c1ccccc1 | -11.7
COc1ccc(N(C(=O)Cc2cccs2)C(C(=O)NC2CCCCC2)c2cccn2C)cc1 (stereo not drawn) | 9.18
CCOC(=O)c1c(NC(=S)Nc2ccc(F)cc2)sc2c1CCC2 | -21.8
CCN(CC)S(=O)(=O)c1cc(C(=O)N(C)CC(=O)Nc2ccc(Cl)cc2)ccc1Cl | -1.15
Cl.Clc1ccc(-c2ccc(CNCc3ccccn3)o2)cc1 | -5.94
CCOc1cccc(CN2CCN(CCCc3ccccc3)C(CCO)C2)c1O (stereo not drawn) | -54.7
Cc1onc(-c2ccccc2Cl)c1C(=O)OCc1nnc(-c2ccccc2)o1 | 3.84
Cc1cc(C)c2cc(C#N)c(SCC(=O)NCC3CCCO3)nc2c1 (stereo not drawn) | -2.04
Cc1c(CCC(=O)N2CCC[C@H]2C(=O)O)c(=O)oc2c(C)c3oc4c(c3cc12)CCCC4 | 21.1
COc1ccc(CN2CCC(c3nc4ccc(Cl)cc4[nH]3)CC2)cc1 | -84
CCCC(C)C(=O)OCC(=O)Nc1c(Br)cc(C)cc1Br (stereo not drawn) | 9.86
OCCC1CN(Cc2cnc(-c3ccc(Cl)cc3)nc2)CCN1C1CCCCC1 (stereo not drawn) | -31.1
COc1ccc(N2CCN(C(=O)c3ccc(F)cc3)CC2)c([N+](=O)[O-])c1 | -38.3
Cc1ccc(Cn2c(=N)c(C#N)cc3c(=O)n4cccc(C)c4nc32)cc1 | -2.14
COc1ccccc1NC(=S)NC(=O)/C=C/c1cccs1 | 12.3

Compound | hERG current change (%, negative = inhibition) at 1uM [%]
O=C(CCCCCn1c(=O)[nH]c2ccccc2c1=O)NCCCN1CCN(c2ccccc2F)CC1 | -84.6
CCC1(CC)NC(=O)N(CC(=O)OCC(=O)Nc2ccc(C(F)(F)F)cc2)C1=O | 2.71
COc1ccc(Sc2ccc(NC(=O)c3ccccc3Cl)cc2C#N)cc1 | 8.52
Cc1cccc(CN2C[C@]34C=C[C@@H](C[C@@H]3S2(=O)=O)O4)c1 | 10.3
O=C(N/C(=C\c1ccccc1)C(=O)N1CCCCC1)c1ccc(Br)o1 | -0.538
COc1cccc(C(=O)N2CCN(C3CCCCC3)CC2)c1.O=C(O)C(=O)O | 6.64
O=C(CSc1nc2c(sc3ccccc32)c(=O)n1CCCN1CCCC1)NCc1ccco1 | -70.1
COc1ccc(C(=S)N2CCOCC2)cc1OC(=O)c1ccc([N+](=O)[O-])cc1[N+](=O)[O-] | -63.1
Cc1nn(Cc2ccccc2)c(C)c1C(=O)N1CCN(CC(=O)Nc2ccccc2Cl)CC1 | -13.4
Cn1c(=O)c2c(nc(SCCN3CCCCC3)n2Cc2ccc(Cl)cc2)n(C)c1=O | -48.9
COc1ccc(CCNC(=O)C2(C)CCC(=O)N2Cc2ccc(F)cc2Cl)cc1OC (stereo not drawn) | 16.2
Cc1coc2cc3oc(=O)c(CC(=O)N4C[C@H]5C[C@@H](C4)c4cccc(=O)n4C5)c(C)c3cc12 | 4
Cc1ccc(N(C)S(=O)(=O)c2cccc(C(=O)Nc3ccc(C)cn3)c2)cc1 | 15.7
O=C(c1cc2ccccc2oc1=O)N1CCN(CCc2ccccc2)CC1 | -60.4
CCOc1ccc(C(=O)N2CCC(C(=O)c3ccc4c(c3)OCCO4)CC2)cc1 | -61.5
O=C(CN1CCN(Cc2ccc3c(c2)OCO3)CC1)NCC(F)(F)F | 11.2
CCn1ncc(CN2CCCC(CNC(=O)c3ccc(F)cc3)C2)c1C (stereo not drawn) | 1.73
CCOc1ccccc1OCC(=O)OCC(=O)c1c(N)n(CC(C)C)c(=O)n(C)c1=O | -9.86
N=c1c2c(ncn1CCCO)Oc1c(ccc3ccccc13)C2c1ccccc1 (stereo not drawn) | -20.5
Cl.OCCN1CCN(c2nc(NCc3ccco3)c3ccccc3n2)CC1 | -39.4
Cc1ccc(-n2c(N)c(C#N)c(-c3ccc(Cl)cc3)c(C#N)c2=O)cc1 | 10.8
